EP2 mod: modulates human prostaglandin E2 receptor EP2 signaling; P43116; EP2-expressing cells, cAMP HTRF FRET, PGE2 co-stimulation; induction, % at 25 µM; 260,000 tested, 0.83% active; AID 940;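 active means compounds whose cAMP rise, as percent of the full-agonist control response, exceeds 60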;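 further: rat C6 glioma line stably carrying human EP2 under a CMV promoter; the protocol text gives 20 µM as final concentration; 100% = response of wells given 1 µM PGE2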
Target sequence (P43116 whole entry, looked up): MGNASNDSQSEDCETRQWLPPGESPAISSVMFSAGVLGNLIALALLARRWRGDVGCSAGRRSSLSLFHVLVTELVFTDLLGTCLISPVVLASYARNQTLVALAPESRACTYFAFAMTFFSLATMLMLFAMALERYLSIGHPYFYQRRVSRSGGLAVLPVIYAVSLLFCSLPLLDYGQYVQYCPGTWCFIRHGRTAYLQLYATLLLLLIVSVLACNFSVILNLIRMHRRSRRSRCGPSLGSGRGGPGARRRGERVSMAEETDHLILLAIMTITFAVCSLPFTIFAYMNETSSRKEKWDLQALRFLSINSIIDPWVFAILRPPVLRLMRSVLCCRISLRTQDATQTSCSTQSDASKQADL
HMGR II inh: inhibitors of class II HMG-CoA reductase from Enterococcus faecalis | purified E. faecalis HMGR, NADPH absorbance 340 nm kinetic | inhibition, % at 10 µM | 190,000 tested, 0.41% active | AID 1066;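 active means inhibition above a set limit, the median over all tested compounds plus 3 SD, cut at about 9.5% in these data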;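 further: enzyme runs in reverse so mevalonate oxidation gives rising NADPH absorbance; 0% = complete reaction with DMSO and 100% = background rate lacking mevalonate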
GSH bead fluor: GSH bead compound fluorescence profile; GSH beads flow cytometry, compound fluorescence 488/530 nm; active compounds read high; fluorescence (KMESF) at 10 µM; 190,000 tested, 0.25% active; AID 1776; in the data active means fluorescence above about 89;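 further: glutathione beads carrying GST-tagged Bcl family fusion proteins plus one bare bead set; values are compound well signal with DMSO vehicle wells as background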
Avidin bead fluor: avidin bead compound fluorescence profile | 220,000 tested, 0.38% active | fluorescence (KMESF) at 10 µM | Avidin beads, compound fluorescence 488/530 nm, flow cytometry; active compounds read high; in the data active means fluorescence above about 47
EP2 antag: EP2 receptor (human) inhibition | P43116 | C6 glioma cells expressing human EP2, cAMP TR-FRET; cells stimulated with saturating PGE2 | inhibition, % at 25 µM | 260,000 tested, 0.52% active | AID 1422;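 active means percent inhibition above 40 after rounding to a whole number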;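 further: rat C6 glioma host cells with rolipram phosphodiesterase inhibitor present; the protocol text gives 20 µM as final concentration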
An asterisk follows results filed as active; ! = a repeat was not active. Shown are actives, neighbours in structure and some others; about 2.1% of the full set was active somewhere.

NC(=O)CSc1nc2ccccc2c2c1CCCC2 was read as EP2 mod 47 and EP2 antag 12.
`CCc1ccc2c(c1)-c1c(s[s+]c1SC(C)=O)C(C)(C)N2` gave EP2 mod 65* and EP2 antag 9.
Screening O=C(Nc1ccc(Br)cc1Br)C1CC(=O)N(c2ccc(F)cc2)C1 (stereo unspecified) returned EP2 mod -36 and EP2 antag 10.
CN(C)Cc1cc(C(F)(F)F)ccc1C(O)(c1ccccc1)c1ccccc1 was read as EP2 mod -18 and EP2 antag 46*.
Screening O=C(Nc1ccccc1N(C(=O)c1ccco1)S(=O)(=O)c1cccs1)c1ccco1 returned EP2 mod 36, HMGR II inh 0, GSH bead fluor 275*, Avidin bead fluor 6 and EP2 antag 10.
For CCCCSc1nc2c(cnn2-c2ccccc2)c(=O)n1N the results were EP2 mod -50, HMGR II inh -6, GSH bead fluor 17, Avidin bead fluor 61* and EP2 antag 6.
`Cc1nc(SCc2ccc(C(=O)O)cc2)nc2c1CCCC2` gave EP2 mod 61*!, HMGR II inh 1, GSH bead fluor 14, Avidin bead fluor 9 and EP2 antag 6.
C(=N\n1c2ccccc2c2ccccc21)/c1ccccc1 was read as EP2 mod 43, HMGR II inh -1, GSH bead fluor 17, Avidin bead fluor 34 and EP2 antag 3.
`CC(C)(C)[C@@H]1C=C(C(=O)N2CCN(Cc3ccccc3)CC2)O[C@H](OCc2ccc(CO)cc2)C1` gave EP2 mod 10, HMGR II inh -3, GSH bead fluor 17, Avidin bead fluor 6 and EP2 antag 12.
Screening COc1ccc(N2CCN(C(CNC(=O)C(C)(C)C)c3ccco3)CC2)cc1 (stereo unspecified) returned EP2 mod -8, HMGR II inh 11*, GSH bead fluor 17, Avidin bead fluor 9 and EP2 antag 11.
Cc1cc2cc(CN(C(=O)C3CC3)C3CCCC3)c3nnnn3c2cc1C was read as EP2 mod 26, HMGR II inh 1, GSH bead fluor 40, Avidin bead fluor 61* and EP2 antag 5.
`Cc1ccc2[nH]c(=O)c(CN(Cc3ccc(F)cc3)Cc3nnnn3C3CCCC3)cc2c1` gave EP2 mod 63* and EP2 antag 19.
`Cc1nc(SCC(=O)NCc2ccccc2)c2oc3ccccc3c2n1` gave EP2 mod -7, HMGR II inh 0, GSH bead fluor 24, Avidin bead fluor 50* and EP2 antag 5.
Screening COc1ccccc1N(C(=O)c1csnn1)C(C(=O)NC(C)(C)C)c1ccc(F)cc1 (stereo unspecified) returned EP2 mod 4 and EP2 antag 10.
Screening Cc1ncccc1-c1cc2cccnc2n1CCCNC(=O)C(C)(C)C returned EP2 mod 50 and EP2 antag 2.
Screening Cc1cc(C)nc(NS(=O)(=O)c2ccc(NC(=S)NC(=O)/C=C/c3cccs3)cc2)n1 returned EP2 mod -117 and EP2 antag 63*.
Screening CCCn1c(=O)c(C(=O)Nc2ccccc2C(=O)OC)c(O)c2ccccc21 returned EP2 mod 63*, HMGR II inh -4, GSH bead fluor 8, Avidin bead fluor 10 and EP2 antag 6.
Screening Cc1cccn2cc(CNc3nc4ccccc4s3)nc12 returned EP2 mod -28 and EP2 antag 8.
`O=C(CSc1cccc(C(F)(F)F)c1)N1CCN(S(=O)(=O)c2ccccc2)CC1` gave EP2 mod -11, HMGR II inh -1, GSH bead fluor 265*, Avidin bead fluor 8 and EP2 antag 9.
Cc1ccc(C)c2[nH]c(=O)c(C(c3nnnn3Cc3ccccc3)N3CCc4ccccc4C3)cc12 (stereo unspecified) was read as EP2 mod 34, HMGR II inh -3, GSH bead fluor 266*, Avidin bead fluor 8 and EP2 antag 8.
`CC(=O)Nc1ccc(NC(=O)[C@@H]2CCCN2S(=O)(=O)c2ccc3c(c2)OCCO3)cc1` gave EP2 mod -84, HMGR II inh -2, GSH bead fluor 9, Avidin bead fluor 22 and EP2 antag 4.
For CC1(C)CC(=O)C2=C(C1)Nc1ccccc1NC2c1cc(O)ccc1O (stereo unspecified) the results were EP2 mod -88 and EP2 antag 47*.
Cc1ccc2c(c1)cc(CN(Cc1cccs1)C(=O)N(C)C)c1nnnn12 was read as EP2 mod -5 and EP2 antag 17.
Screening O=C(CN1C(=O)[C@@H]2CCCN2C(=O)c2ccccc21)NC12CC3CC(CC(C3)C1)C2 returned EP2 mod -18 and EP2 antag 5.
Screening CC(=O)N(c1ccccc1C)C1CCCC1 returned EP2 mod 14, HMGR II inh -4, GSH bead fluor 6, Avidin bead fluor 2 and EP2 antag 6.
`C[C@]12CCC(=O)C=C1CC[C@@H]1[C@@H]2[C@@H](O)C[C@@]2(C)[C@H]1CC[C@]2(O)C(=O)COC(=O)CCC(=O)O` gave EP2 mod 33, HMGR II inh 0, GSH bead fluor 19, Avidin bead fluor 7 and EP2 antag 15.
`O=C1c2ccccc2[C@@H]([C@H]2c3ccccc3C(=O)c3cc(Br)ccc32)c2ccc(Br)cc21` gave EP2 mod 4 and EP2 antag 54*.
Cc1ccc(C(=O)N(CCO)Cc2cc3cc(C)c(C)cc3[nH]c2=O)cc1 was read as EP2 mod 21 and EP2 antag 12.
For Cn1cnc2c(=O)[nH]cc([N+](=O)[O-])c21 the results were EP2 mod 23, HMGR II inh 6, GSH bead fluor 8, Avidin bead fluor 62* and EP2 antag 7.
For CCC(c1nnnn1C1CCCCC1)N(Cc1ccccc1)Cc1cc2cc(C)c(C)cc2[nH]c1=O (stereo unspecified) the results were EP2 mod 59 and EP2 antag 7.
`CC1(C)Cc2c(sc3c2c(=N)n(Cc2ccco2)c(=O)n3Cc2ccc(Cl)cc2)CO1` gave EP2 mod 61*, HMGR II inh -5, GSH bead fluor 47, Avidin bead fluor 4 and EP2 antag 13.
Screening O=C(Nc1ccc(Br)cc1)c1csc(-c2ccncc2)n1 returned EP2 mod -20, HMGR II inh 0, GSH bead fluor 13, Avidin bead fluor 12 and EP2 antag 174*.
For Nc1c(C(=O)OCC2CCCO2)c2nc3ccccc3nc2n1-c1ccc2c(c1)OCCO2 (stereo unspecified) the results were EP2 mod -44, HMGR II inh -3, GSH bead fluor 41, Avidin bead fluor 27 and EP2 antag 80*.
Screening CCCn1c2c(c(O)c(C(=O)NCc3ccccc3)c1=O)CCCC2 returned EP2 mod 41, HMGR II inh 3, GSH bead fluor 15, Avidin bead fluor 54* and EP2 antag 9.
For CN1CCN(c2ccc(NC(=O)COc3ccccc3)cc2)CC1 the results were EP2 mod -15 and EP2 antag 10.

Compound activity (PubChem)
